JMJD2A Tudor inh: inhibitors of human JMJD2A Tudor domain. AlphaScreen JMJD2A-Tudor / H3K4me3 peptide binding. Potency, µM (highest dose often 114 µM), for inactives: top-dose activity change, negative = inhibition, hits mostly inhibitors. actives 4.4% (n = 390,000); further: potency means the concentration at half of the fitted maximal effect; on the % scale 0 is the no-effect control and ±100 the full control effect; nearly all actives have a fitted effect of over 50% in size
PI5P4K alpha inh: PI5P4K alpha (human) kinase inhibition | P48426 | PI5P4Kalpha enzyme, ADP-Glo luminescence, 60 min; stronger effect = lower value | max response, % | actives 1.2% (n = 330,000); active means max response of -50% or lower; inconclusive means between -30% and -50%; inactive means -30% or higher; further: value at the top dose of about 77 µM; on the % scale 0 is the no-effect control and ±100 the full control effect
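Enzyme plus substrate dispensed, test compounds pinned in, then ATP (5 microM final) added. After 60 min at RT, ADP-Glo reagent 1 for 45 min and reagent 2 for 30 min preceded luminescence imaging.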
G9a block: G9a (human) methyltransferase inhibition; Q96KQ7; G9a H3K9 monomethylation, AlphaScreen, 2 h; Potency, µM (series often up to 102 µM), inactives show at the highest dose activity, negative = inhibition, usual class: inhibitors; actives 8.8% (n = 350,000); further: potency means the concentration at half of the fitted maximal effect; on the % scale 0 is the no-effect control and ±100 the full control effect; nearly all actives have a fitted effect of over 75% in size
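Using a bead-based AlphaScreen, monomethylated H3K9 product from 2 h room-temperature reactions (G9a 20 nM, peptide 500 nM, SAM 20 uM) was detected with 0.5 ug/mL rabbit anti-H3K9me1 antibody.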
HP1b binding inh: inhibitors of HP1-beta chromodomain binding to methylated histone tails. P83916. AlphaScreen HP1-beta / biotin-H3K9me3 peptide binding. Potency, µM (titrated, usually from 114 µM), for inactives: at the top dose activity change, negative = inhibition, hits mostly inhibitors. actives 0.56% (n = 390,000). AID 540317; further: potency means the concentration at half of the fitted maximal effect; nearly all actives have a fitted effect of over 70% in size
Target sequence (P83916 whole entry, looked up): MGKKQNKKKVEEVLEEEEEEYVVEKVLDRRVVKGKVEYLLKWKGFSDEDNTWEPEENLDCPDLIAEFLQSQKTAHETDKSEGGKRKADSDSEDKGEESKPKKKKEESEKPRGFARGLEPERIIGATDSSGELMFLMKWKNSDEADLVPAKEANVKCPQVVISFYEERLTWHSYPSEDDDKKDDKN
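AlphaScreen: HP1-beta (50 nM) preformed 30 min with biotin-H3(1-18)K9me3 peptide (50 nM) in PBS pH 7.4, 0.01% Tween-20. Compound added for 30 min at RT, then streptavidin donor/nickel chelate acceptor beads (10 ug/mL) for 30 min.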
PLK1 PBD block: PLK1 (human) polo-box domain binding inhibition; P53350; Plk1 PBD binding of FITC phosphopeptide, fluorescence polarization; Potency, µM, inactives show max response, negative = inhibition, usual class: inhibitors; actives 2.8% (n = 360,000); further: potency means the concentration at half of the fitted maximal effect; series mostly up to about 57 µM; on the % scale 0 is the no-effect control and ±100 the full control effect; nearly all actives have a fitted effect of over 65% in size
Target sequence (P53350 whole entry, looked up, the tested form may be a part): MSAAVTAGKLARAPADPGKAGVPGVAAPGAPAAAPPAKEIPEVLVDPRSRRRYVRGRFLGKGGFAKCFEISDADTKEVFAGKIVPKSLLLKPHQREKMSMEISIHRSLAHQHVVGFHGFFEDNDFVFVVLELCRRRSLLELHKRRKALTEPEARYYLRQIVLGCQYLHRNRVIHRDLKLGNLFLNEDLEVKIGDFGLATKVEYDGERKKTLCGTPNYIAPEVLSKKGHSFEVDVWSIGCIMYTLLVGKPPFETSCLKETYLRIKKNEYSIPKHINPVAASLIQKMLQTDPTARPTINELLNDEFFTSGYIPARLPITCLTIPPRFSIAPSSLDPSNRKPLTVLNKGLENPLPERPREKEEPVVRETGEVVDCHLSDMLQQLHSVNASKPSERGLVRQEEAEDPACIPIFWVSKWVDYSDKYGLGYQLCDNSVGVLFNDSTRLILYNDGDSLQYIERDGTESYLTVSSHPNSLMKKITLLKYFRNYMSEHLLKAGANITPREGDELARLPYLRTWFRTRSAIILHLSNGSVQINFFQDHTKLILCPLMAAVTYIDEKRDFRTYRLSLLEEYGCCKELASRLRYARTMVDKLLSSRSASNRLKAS
BAZ2B inh: blocks human BAZ2B; Potency, µM (series often up to 114 µM), for inactives: at the top dose activity change, negative = inhibition, hits mostly inhibitors; actives 4.4% (n = 360,000); Q9UIF8; AlphaScreen BAZ2B-H3K14Ac peptide displacement; further: potency means the concentration at half of the fitted maximal effect; on the % scale 0 is the no-effect control and ±100 the full control effect; nearly all actives have a fitted effect of over 60% in size
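AlphaScreen displacement: compounds (up to 110uM) incubated 30 min at room temperature with a preformed 50 nM BAZ2B/50 nM biotinylated H3K14Ac peptide complex in PBS pH 7.4 with Tween-20. Donor and acceptor beads at 10 ug/mL final added, 20 min light-protected before reading.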
Numbers without * were called inactive; ? = inconclusive; . = no result given; [ ] = remark or other dose. An excerpt weighted towards active compounds, which were near 12% of everything screened. Unless noted, the call rests on the fitted dose curve; in most records, active means well fitted curve in the direction sought with a large enough effect; inconclusive means small, poorly fitted or top-dose-only effect, or another doubt; inactive means no such curve, though single readings can be large; an effect the other way counts as inactive or inconclusive.

SMILES | JMJD2A Tudor inh | PI5P4K alpha inh | G9a block | HP1b binding inh | PLK1 PBD block | BAZ2B inh
O=C(NCC(=O)N1CCCCCCC1)c1ccc(Cl)cc1 | -8.8% | 5.6 | -5.4%[12.7 µM] | 23.4% | -2.3% | -4.2%
O=C(OCc1ccccc1)N1CCC2CC1c1ccc(N3CCNCC3)cc12 (stereo not drawn) | . | -0.6 | . | . | -7.0% | .
CC(=O)Nc1cccc(-c2ccnc3c2CC(C)(C(=O)Nc2cccnc2)O3)c1 (stereo not drawn) | . | 5.3 | . | . | 2.2% | .
COC(=O)CSC1=C(C#N)C(c2cccc(F)c2)CC(=O)N1 (stereo not drawn) | -16.5% | 1.5 | . | 12.0% | -12.8% | -0.1%
COc1ccccc1/C=N\NC(=O)c1c(C)nc2ccc(Cl)cn12 | -6.2% | -0.2 | -0.4%[59 µM] | 22.4% | -6.0% | 10.8%
Cc1ccc2nc(N(CCN(C)C)C(=O)c3ccc4ccccc4c3)sc2c1 | 44.7µM* | 11.9 | 39.8µM* | -2.9% | 2.0% | ?
CN1C(=O)NC2(O)C(=O)c3ccccc3C12O (stereo not drawn) | ? | -50.5* | 14.9%[59 µM] | ? | 2.67µM* | -0.6%
COc1ccc(-n2c(=O)c3c4c(sc3n(CC(=O)Nc3cc(C)[nH]n3)c2=O)CCC4)c(OC)c1 | 89.1µM* | -21.6 | ? | 0.7% | -11.0% | .
CCOC(=O)c1sc(NC(=O)C2CC(=O)N(c3ccc(OC)cc3)C2)nc1C (stereo not drawn) | -18.3% | 0.0 | -18.4% | 24.1% | -9.7% | -26.1%
CS(=O)(=O)c1ccc(Cl)c(NC(=O)C2CCCCN2S(=O)(=O)c2ccccc2)c1 (stereo not drawn) | -16.5% | 1.4 | 13.1%[0.501 µM] | 27.2% | -13.2% | 3.2%
C(=Nc1ccc(Nc2ccccc2)cc1)c1ccc2ccccc2c1 | ? | 7.3 | 1.58µM* | ? | -0.3% | 35.5µM*
CC1Cc2ccccc2N1C(=O)c1ccc(N2CCCCC2)c([N+](=O)[O-])c1 (stereo not drawn) | 39.8µM* | 13.1 | 31.6µM* | ? | 0.5% | 31.6µM*
CSc1ccc(C2C(C#N)=C(N)Oc3c2ccc(=O)c2c(C)oc(C)c32)cc1 (stereo not drawn) | 56.2µM* | -65.4* | 31.6µM* | ? | -14.2% | ?
O=C(CSc1ncn[nH]1)N1N=C2/C(=C/c3ccccc3)CCCC2C1c1ccccc1 (stereo not drawn) | ? | -6.9 | 11.2µM* | 8.8% | -2.2% | -24.8%
CCC(C)NCCOCCOc1cc(C)c(Cl)c(C)c1 (stereo not drawn) | 3.98µM* | 6.5 | ? | ? | -12.2% | 79.4µM*
COc1cc(C)ccc1NC(=O)Cc1csc(NC(=O)Nc2ccccc2OC)n1 | -31.3% | 1.6 | 12.6µM* | 6.6% | 5.4% | ?
CCn1c(C)nc2cc(C(=O)NNC(=S)Nc3ccc(F)cc3)ccc21 | -5.8% | 0.7 | 44.7µM* | 26.0% | -4.5% | -0.2%
O=C(NCc1nnc(SCC(=O)N2CCCc3ccccc32)o1)c1ccco1 | 4.1% | 0.9 | ? | 49.9% | -13.0% | .
CC1CN(c2ncnc3c2oc2ccccc23)CC(C)O1 (stereo not drawn) | -24.4% | 3.0 | 50.1µM* | 54.3% | -0.8% | ?
NC(=O)C1CCN(C2CC(=O)N(Cc3ccc(N4CCCC4=O)cc3)C2=O)CC1 (stereo not drawn) | ? | 0.5 | 44.7µM* | 26.8% | -10.0% | -9.3%
COc1ccc(CN(CCC#N)C(=S)NC(=O)c2ccccc2)cc1 | -32.0% | 8.2 | 39.8µM* | 20.5% | -2.7% | -34.5%
CC1=C(C)/C(=N\OS(=O)(=O)c2ccccc2)C=CC1=O | 56.2µM* | -0.1 | 15.8µM* | ? | ? | 39.8µM*
Cn1cnnc1SC/C(O)=C(\C#N)c1nc2ccccc2[nH]1 | 25.1µM* | -19.1 | ? | 12.1% | ? | 50.1µM*
COc1cc(/C=C2\SC(=S)N(CC(=O)Nc3ccc(O)cc3)C2=O)cc(OC)c1OC | -5.2% | 7.1 | 9.2% | 38.4% | -3.3% | -14.3%
N#CC1=C(N)C2=C(N3CCCCC3)CCCC2C1(C#N)C#N (stereo not drawn) | -29.8% | -54.0* | ? | 12.2% | ? | 50.1µM*
SMILES | JMJD2A Tudor inh | PI5P4K alpha inh | G9a block | HP1b binding inh | PLK1 PBD block | BAZ2B inh
N#CCCN(Cc1ccccc1)C(=S)NC(=O)c1ccccc1 | ? | . | ? | 14.8% | -6.4% | -31.9%
COc1ccc(NC(=S)Nc2ccc3nsnc3c2)cc1 | ? | -19.3 | 2µM* | ? | 13.4µM* | -36.4%
CC(C)=C1C2CCC1C(C(=O)Nc1cc(C)cc(C)c1)C2C(=O)O (stereo not drawn) | 1.4% | 4.5 | 39.8µM* | 42.6% | -13.3% | -31.2%
O=C(CCC(=O)Nc1ccccc1)N/N=C/c1ccco1 | -10.8% | . | 19.5%[59 µM] | 12.1% | -17.6% | 7.5%
O=C(NCC1CCCCC1)c1cccc(-c2ccc(O)cc2)c1 | -12.4% | -5.0 | -4.0% | 35.7% | -6.8% | 9.4%
CCOC(=O)c1cc(CC)sc1N1C(=O)CC(Sc2ccccc2C(=O)O)C1=O (stereo not drawn) | -25.5% | -4.4 | 1.78µM* | 24.3% | ? | 63.1µM*
COc1cc(NC(=O)c2nccnc2C(=O)O)cc(OC)c1 | 39.8µM* | 1.9 | 22.4µM* | 15.9% | -3.3% | ?
COC(=O)N/N=C/c1cc(C)n(-c2cccc3ccccc23)c1C | ? | -16.4 | -17.4%[59 µM] | ? | -4.7% | 79.4µM*
Cc1ccc(-c2csc(Nc3ccccn3)n2)cc1 | -21.9% | 4.2 | ? | 20.6% | -4.1% | ?
Cc1ccc(NC(=S)NC(=O)Cc2ccccc2)c(O)c1 | -17.5% | -2.1 | -3.8%[59 µM] | 6.8% | -4.1% | -38.1%
CCNc1ccc(Br)cc(C(=O)/C=C/c2c(Cl)cccc2Cl)c1=O | 89.1µM* | -18.4 | 3.98µM* | ? | ? | 25.1µM*
CCc1ccc(C2CC(=O)c3c([nH]c(C(=O)OC4CCCCCC4)c3C)C2)cc1 (stereo not drawn) | -1.0% | . | -24.6%[59 µM] | 22.2% | . | 1.3%
CCOC(=O)/C=C1\CN(C(C)c2ccccc2)S(=O)(=O)c2ccccc21 (stereo not drawn) | 79.4µM* | -22.1 | 17.8µM* | 12.7% | -19.2% | -13.4%
O=C1c2ccccc2C(=O)N1c1ccncc1 | -6.1% | . | . | . | . | .
CCc1ccccc1NC(=O)CCC(=O)N1CC(C)Oc2ccc(C)cc21 (stereo not drawn) | -14.6% | . | 1.0%[59 µM] | 21.6% | . | 0.8%
CC1(C)CC(=O)C(N=Nc2cc(Cl)c(Cl)c(Cl)c2)=C(O)C1 | ? | -2.5 | ? | ? | -6.6% | ?
O=C(N/C(=C\c1ccccc1)C(=O)N1CCCCC1)c1ccc(Br)o1 | -5.7% | -10.1 | 33.1% | 28.4% | -0.8% | -20.7%
